Data on one sequence can be found in publication PMC7862700, “An all-to-all approach to the identification of sequence-specific readers for epigenetic DNA modifications on cytosine”.

Common to all, as to test: DAPPL (digital affinity profiling via proximity ligation, sequencing); 10 mM Tris-HCl pH 7.5, 50 mM NaCl, 1 mM DTT, 4% glycerol, room temperature, 30 min; GST-TFs on glutathione beads, 16-mer random dsDNA library, 0.1% formaldehyde crosslink after washing; high values mean tight binding
For one test, the target named is T1, FLI1 (Homo sapiens, UniProt Q01543 1-452).
T1 sequence: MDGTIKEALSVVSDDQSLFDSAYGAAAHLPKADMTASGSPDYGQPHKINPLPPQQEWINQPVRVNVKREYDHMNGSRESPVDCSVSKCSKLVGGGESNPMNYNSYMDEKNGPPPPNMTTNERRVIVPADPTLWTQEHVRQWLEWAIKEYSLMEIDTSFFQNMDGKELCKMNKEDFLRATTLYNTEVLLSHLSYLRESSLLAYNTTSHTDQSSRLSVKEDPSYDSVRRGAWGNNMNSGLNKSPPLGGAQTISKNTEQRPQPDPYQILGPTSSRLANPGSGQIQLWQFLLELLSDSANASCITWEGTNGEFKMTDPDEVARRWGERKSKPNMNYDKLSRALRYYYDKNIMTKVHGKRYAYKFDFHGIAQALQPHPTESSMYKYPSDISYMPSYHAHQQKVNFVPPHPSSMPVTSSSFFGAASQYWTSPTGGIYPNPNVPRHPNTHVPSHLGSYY
The settings on record: protein: recombinant; tags: N-terminal GST; dsDNA, one strand shown. The method in brief: (§1)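 Sequencing on an Illumina NextSeq500 followed washing, crosslinking with 0.1% formaldehyde, proximity ligation (BsaI/T4 ligase, 1 h, 37 °C) and PCR amplification of pools that had been incubated for 30 min at room temperature with 200 nmole of a random double-stranded 16-mer DNA library in Tris/NaCl/DTT/glycerol buffer. Each pool held DNA-barcoded human transcription factors, expressed in yeast as GST fusions and captured on glutathione beads, plus a tag-only sample. Binding signal is a hexamer's read frequency for a factor divided by its frequency in the tag-only sample.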

The next test concerns the target T2, ELK1 (Homo sapiens, UniProt P19419 1-428).
T2 sequence: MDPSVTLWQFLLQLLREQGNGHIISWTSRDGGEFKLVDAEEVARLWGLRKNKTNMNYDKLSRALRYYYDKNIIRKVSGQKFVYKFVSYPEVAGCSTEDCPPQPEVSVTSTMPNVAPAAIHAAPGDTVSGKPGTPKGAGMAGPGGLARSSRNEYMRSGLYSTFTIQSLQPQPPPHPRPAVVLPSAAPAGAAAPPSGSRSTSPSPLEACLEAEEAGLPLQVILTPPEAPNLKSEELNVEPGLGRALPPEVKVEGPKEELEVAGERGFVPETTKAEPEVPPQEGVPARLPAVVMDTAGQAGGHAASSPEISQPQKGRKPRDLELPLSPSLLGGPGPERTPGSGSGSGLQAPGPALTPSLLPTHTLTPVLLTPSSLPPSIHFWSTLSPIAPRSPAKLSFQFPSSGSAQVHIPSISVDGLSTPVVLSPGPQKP
The conditions noted are these: protein: recombinant; tags: N-terminal GST; dsDNA, one strand shown. The method in brief: as §1

A further test addresses T3, GABPA (Homo sapiens, UniProt Q06546 1-454).
T3 sequence: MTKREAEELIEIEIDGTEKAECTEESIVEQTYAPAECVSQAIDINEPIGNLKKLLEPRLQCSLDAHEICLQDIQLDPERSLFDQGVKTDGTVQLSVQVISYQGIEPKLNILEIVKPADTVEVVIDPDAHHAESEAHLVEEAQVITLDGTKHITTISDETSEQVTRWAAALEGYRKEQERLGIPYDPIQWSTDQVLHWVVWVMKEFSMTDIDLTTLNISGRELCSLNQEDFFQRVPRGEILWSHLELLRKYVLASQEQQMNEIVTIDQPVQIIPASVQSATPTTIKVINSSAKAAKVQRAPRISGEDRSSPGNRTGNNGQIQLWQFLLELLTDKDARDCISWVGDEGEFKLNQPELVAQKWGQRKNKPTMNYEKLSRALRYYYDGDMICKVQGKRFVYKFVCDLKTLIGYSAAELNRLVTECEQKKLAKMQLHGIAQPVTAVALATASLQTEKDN
The conditions noted are these: protein: recombinant; tags: N-terminal GST; dsDNA, one strand shown. The method in brief:
as §1

The next test concerns the target T4, ERG (Homo sapiens, UniProt P11308 1-479).
T4 sequence: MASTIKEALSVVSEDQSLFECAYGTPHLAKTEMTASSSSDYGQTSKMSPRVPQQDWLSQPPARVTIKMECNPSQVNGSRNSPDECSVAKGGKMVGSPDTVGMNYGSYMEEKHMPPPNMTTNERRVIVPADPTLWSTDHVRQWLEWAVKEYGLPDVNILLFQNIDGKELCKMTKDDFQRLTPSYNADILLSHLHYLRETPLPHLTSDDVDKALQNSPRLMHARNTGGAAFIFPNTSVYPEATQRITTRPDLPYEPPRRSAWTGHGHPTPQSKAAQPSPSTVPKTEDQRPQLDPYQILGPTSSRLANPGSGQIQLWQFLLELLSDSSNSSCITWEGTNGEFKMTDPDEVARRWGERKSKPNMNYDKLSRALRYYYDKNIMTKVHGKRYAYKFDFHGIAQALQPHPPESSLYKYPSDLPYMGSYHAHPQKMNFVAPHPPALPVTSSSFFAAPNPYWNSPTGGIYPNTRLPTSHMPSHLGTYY
The settings on record: protein: recombinant; tags: N-terminal GST; dsDNA, one strand shown. The gist of the method: as §1

The target in another test is ELF1 (Homo sapiens, UniProt P32519 1-619). The conditions noted are these: protein: recombinant; tags: N-terminal GST; dsDNA, one strand shown. The gist of the method: as §1
The target in a further test is T5, EHF (Homo sapiens, UniProt Q9NZC4 1-300).
T5 sequence: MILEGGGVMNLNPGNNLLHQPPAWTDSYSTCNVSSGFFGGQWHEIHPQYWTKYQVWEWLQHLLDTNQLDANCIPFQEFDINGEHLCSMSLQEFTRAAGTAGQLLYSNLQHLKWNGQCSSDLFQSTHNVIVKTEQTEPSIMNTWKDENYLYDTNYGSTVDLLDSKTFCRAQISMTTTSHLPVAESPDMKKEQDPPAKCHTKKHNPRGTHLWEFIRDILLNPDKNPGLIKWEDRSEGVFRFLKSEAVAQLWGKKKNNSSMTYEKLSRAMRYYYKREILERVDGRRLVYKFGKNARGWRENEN
The conditions noted are these: protein: recombinant; tags: N-terminal GST; dsDNA, one strand shown. The gist of the method:
as §1

For the next test, the target named is SPI1 (Homo sapiens, UniProt P17947 1-270). The conditions noted are these: protein: recombinant; tags: N-terminal GST; dsDNA, one strand shown. The method in brief: as §1
In a further test the target is SPIB (Homo sapiens, UniProt Q01892 1-262). The conditions noted are these: protein: recombinant; tags: N-terminal GST; dsDNA, one strand shown. The gist of the method:
as §1

In another test the target is T6, ELK3 (Homo sapiens, UniProt P41970 1-407).
T6 sequence: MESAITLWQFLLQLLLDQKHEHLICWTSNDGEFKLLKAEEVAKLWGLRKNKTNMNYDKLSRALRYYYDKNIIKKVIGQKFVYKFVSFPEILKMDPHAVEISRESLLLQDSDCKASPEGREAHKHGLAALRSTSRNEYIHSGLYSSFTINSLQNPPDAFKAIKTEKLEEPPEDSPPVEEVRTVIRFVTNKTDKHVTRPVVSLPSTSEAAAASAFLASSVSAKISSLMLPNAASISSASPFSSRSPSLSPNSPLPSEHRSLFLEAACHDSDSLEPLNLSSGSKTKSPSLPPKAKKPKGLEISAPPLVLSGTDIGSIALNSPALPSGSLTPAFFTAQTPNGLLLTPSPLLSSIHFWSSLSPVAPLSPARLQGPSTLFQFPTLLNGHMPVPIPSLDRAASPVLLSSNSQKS
The conditions noted are these: protein: recombinant; tags: N-terminal GST; dsDNA, one strand shown. The method in brief:
as §1

Another test deals with T7, FEV (Homo sapiens, UniProt Q99581 1-238).
T7 sequence: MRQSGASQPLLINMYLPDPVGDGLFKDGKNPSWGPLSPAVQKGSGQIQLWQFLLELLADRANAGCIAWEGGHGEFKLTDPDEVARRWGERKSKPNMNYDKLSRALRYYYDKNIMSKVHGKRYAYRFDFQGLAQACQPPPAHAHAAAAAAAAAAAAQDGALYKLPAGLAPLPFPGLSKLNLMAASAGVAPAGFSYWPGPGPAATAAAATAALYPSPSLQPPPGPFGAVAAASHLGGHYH
The settings on record: protein: recombinant; tags: N-terminal GST; dsDNA, one strand shown. The method in brief: as §1

Another test deals with ETV5 (Homo sapiens, UniProt P41161 1-510). The settings on record: protein: recombinant; tags: N-terminal GST; dsDNA, one strand shown. The gist of the method:
as §1

A further test deals with HSF1 (Homo sapiens, UniProt Q00613 1-529). The conditions noted are these: protein: recombinant; tags: N-terminal GST; chain copies: 3; dsDNA, one strand shown. The method in brief: as §1
The target of another test is T8, SPIC (Homo sapiens, UniProt Q8N5J4 1-248).
T8 sequence: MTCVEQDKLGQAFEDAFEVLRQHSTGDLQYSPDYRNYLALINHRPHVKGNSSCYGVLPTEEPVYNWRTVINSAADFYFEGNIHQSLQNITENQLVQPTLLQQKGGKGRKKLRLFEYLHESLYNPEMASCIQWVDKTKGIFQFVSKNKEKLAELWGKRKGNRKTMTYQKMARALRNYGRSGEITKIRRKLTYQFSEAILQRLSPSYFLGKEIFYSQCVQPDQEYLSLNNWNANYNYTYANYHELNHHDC
The conditions noted are these: protein: recombinant; tags: N-terminal GST; dsDNA, one strand shown. The method in brief:
as §1

The next test concerns the target ELF4 (Homo sapiens, UniProt Q99607 1-663). The settings on record: protein: recombinant; tags: N-terminal GST; dsDNA, one strand shown. The method in brief:
as §1

A further test deals with T9, ELK4 (Homo sapiens, UniProt P28324-2 1-405).
T9 sequence: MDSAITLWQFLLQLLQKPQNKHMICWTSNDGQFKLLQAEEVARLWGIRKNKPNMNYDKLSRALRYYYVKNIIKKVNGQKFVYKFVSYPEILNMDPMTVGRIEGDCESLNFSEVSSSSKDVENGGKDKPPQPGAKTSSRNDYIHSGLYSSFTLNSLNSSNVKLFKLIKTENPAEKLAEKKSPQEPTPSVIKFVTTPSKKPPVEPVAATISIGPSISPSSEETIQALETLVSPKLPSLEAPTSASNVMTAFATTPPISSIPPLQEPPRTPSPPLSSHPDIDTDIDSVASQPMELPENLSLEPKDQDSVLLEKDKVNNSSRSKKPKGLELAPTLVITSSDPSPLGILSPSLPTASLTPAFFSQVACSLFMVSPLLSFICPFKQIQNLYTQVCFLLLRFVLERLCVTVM
The conditions noted are these: protein: recombinant; tags: N-terminal GST; dsDNA, one strand shown. The gist of the method:
as §1

The next test concerns the target T10, ETV2 (Homo sapiens, UniProt O00321 1-342).
T10 sequence: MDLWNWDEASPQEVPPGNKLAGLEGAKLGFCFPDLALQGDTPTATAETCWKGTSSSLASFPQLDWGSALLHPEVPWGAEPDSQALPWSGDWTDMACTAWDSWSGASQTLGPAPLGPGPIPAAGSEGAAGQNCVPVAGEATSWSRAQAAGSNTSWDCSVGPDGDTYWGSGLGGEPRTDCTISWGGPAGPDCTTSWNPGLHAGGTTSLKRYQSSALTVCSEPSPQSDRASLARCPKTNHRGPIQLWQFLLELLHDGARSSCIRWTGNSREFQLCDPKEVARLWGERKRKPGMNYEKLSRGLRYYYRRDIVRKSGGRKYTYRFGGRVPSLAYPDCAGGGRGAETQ
The settings on record: protein: recombinant; tags: N-terminal GST; dsDNA, one strand shown. The gist of the method:
as §1

Another test concerns the target T11, ELF3 (Homo sapiens, UniProt P78545 1-371).
T11 sequence: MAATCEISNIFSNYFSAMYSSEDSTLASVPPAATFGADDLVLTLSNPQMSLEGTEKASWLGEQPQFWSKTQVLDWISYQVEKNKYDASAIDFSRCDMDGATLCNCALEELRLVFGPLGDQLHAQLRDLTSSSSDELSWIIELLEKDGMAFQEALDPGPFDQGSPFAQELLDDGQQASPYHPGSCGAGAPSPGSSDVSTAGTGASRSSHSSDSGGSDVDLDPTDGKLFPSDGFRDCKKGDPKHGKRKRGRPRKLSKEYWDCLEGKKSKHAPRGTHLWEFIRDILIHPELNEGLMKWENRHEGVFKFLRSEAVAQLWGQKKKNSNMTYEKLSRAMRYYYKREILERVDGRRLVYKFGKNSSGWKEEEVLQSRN
The conditions noted are these: protein: recombinant; tags: N-terminal GST; dsDNA, one strand shown. The gist of the method: as §1

The target in another test is ETV1 (Homo sapiens, UniProt P50549 1-477). The conditions noted are these: protein: recombinant; tags: N-terminal GST; dsDNA, one strand shown. The method in brief:
as §1

Chain of ELF1 (P32519 whole entry): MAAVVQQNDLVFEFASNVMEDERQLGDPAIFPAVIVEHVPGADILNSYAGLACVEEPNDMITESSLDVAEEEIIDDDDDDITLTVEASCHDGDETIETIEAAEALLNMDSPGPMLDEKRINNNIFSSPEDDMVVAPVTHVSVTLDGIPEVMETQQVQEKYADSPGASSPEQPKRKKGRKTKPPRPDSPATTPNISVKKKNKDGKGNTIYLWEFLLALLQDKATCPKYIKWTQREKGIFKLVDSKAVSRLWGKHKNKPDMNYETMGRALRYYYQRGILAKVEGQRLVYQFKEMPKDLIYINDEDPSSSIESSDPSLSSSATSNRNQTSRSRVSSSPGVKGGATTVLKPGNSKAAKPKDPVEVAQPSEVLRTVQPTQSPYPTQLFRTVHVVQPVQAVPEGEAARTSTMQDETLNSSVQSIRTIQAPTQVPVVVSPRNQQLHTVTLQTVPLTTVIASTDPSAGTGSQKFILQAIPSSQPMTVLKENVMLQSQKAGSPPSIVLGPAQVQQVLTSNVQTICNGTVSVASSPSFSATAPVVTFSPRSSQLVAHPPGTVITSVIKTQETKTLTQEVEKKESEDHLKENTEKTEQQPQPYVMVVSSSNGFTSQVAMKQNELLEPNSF
Chain of SPIB (Q01892 whole entry): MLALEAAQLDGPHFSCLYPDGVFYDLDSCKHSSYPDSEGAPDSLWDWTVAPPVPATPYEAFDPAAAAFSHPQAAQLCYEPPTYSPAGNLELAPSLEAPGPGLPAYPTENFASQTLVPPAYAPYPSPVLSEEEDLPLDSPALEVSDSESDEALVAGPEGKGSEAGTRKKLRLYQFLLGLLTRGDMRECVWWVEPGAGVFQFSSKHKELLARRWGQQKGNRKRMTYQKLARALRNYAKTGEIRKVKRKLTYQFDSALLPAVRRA
Chain of ETV1 (P50549 whole entry): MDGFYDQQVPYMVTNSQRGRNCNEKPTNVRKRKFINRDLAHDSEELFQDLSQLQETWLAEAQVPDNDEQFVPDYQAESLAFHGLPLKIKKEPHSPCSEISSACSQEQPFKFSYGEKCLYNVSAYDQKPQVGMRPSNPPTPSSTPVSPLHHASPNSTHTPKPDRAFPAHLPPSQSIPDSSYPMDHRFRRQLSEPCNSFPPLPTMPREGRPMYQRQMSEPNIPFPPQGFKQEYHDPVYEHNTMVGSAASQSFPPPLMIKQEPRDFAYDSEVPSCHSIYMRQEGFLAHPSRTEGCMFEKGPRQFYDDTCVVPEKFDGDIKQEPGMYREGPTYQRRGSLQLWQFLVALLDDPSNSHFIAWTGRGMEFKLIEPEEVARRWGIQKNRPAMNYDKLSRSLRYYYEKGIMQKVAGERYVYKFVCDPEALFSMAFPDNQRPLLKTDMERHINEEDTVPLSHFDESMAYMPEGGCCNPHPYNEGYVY
Chain of ETV5 (P41161 whole entry): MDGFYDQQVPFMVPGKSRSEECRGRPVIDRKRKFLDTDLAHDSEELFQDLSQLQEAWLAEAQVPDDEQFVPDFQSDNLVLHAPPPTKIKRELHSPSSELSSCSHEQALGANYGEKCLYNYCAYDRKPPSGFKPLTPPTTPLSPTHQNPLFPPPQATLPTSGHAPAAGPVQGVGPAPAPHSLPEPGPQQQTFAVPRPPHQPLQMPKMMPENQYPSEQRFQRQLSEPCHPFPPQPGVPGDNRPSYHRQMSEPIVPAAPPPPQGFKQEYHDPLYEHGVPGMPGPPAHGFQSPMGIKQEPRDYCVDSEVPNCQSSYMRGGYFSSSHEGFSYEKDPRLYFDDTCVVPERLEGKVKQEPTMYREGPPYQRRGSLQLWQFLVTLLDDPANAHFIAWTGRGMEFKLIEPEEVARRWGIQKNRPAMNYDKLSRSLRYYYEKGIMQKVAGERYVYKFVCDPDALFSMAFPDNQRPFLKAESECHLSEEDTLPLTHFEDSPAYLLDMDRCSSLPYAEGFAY
Chain of HSF1 (Q00613 whole entry): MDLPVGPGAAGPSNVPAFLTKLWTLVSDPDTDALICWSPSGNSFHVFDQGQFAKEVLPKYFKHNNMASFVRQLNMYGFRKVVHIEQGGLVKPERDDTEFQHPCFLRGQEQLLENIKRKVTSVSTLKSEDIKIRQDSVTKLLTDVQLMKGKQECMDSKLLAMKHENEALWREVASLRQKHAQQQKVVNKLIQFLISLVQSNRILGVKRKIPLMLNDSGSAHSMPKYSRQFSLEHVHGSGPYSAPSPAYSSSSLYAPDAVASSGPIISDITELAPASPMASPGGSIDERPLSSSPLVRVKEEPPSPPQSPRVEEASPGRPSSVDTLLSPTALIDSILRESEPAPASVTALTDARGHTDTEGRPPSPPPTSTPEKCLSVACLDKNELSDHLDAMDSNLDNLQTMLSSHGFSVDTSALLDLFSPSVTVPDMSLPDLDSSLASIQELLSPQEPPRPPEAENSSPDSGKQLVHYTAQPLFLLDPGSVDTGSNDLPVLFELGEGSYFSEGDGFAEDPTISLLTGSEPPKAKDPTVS
Chain of ELF4 (Q99607 whole entry): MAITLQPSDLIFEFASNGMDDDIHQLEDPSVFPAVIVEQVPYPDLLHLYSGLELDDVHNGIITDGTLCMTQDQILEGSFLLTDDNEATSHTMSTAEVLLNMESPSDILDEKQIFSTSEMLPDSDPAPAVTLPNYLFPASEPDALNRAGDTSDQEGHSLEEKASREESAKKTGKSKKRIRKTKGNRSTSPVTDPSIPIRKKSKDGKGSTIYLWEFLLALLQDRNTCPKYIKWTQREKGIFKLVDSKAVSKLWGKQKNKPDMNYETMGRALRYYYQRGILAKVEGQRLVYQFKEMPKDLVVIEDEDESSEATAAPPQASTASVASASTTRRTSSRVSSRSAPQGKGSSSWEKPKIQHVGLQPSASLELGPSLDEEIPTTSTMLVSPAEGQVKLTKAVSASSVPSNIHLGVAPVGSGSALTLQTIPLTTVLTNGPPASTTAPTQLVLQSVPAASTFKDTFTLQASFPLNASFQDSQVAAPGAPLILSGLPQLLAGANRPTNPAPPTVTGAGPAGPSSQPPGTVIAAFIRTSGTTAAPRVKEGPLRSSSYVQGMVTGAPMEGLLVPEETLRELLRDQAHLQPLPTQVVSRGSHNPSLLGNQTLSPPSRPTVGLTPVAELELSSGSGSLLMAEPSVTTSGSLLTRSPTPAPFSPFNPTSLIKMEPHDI

On to GGCACT, for which the binding signal in the test with FLI1 was 1.24 fold enrichment (6-mer frequency, TF over GST control); with ELK1 it was 1.21 fold enrichment (6-mer frequency, TF over GST control); with GABPA, 1.28 fold enrichment (6-mer frequency, TF over GST control); with ERG it was 1.22 fold enrichment (6-mer frequency, TF over GST control); in the test with ELF1, 1.22 fold enrichment (6-mer frequency, TF over GST control); in the test with EHF, 1.33 fold enrichment (6-mer frequency, TF over GST control). In addition, the binding signal in the test with SPI1 was 1.35 fold enrichment (6-mer frequency, TF over GST control); with SPIB it was 1.35 fold enrichment (6-mer frequency, TF over GST control); with ELK3, 1.27 fold enrichment (6-mer frequency, TF over GST control); with FEV, 1.46 fold enrichment (6-mer frequency, TF over GST control); in the test with ETV5, 1.32 fold enrichment (6-mer frequency, TF over GST control); with HSF1 it was 1.03 fold enrichment (6-mer frequency, TF over GST control). Besides, the binding signal with SPIC was 1.24 fold enrichment (6-mer frequency, TF over GST control); with ELF4 it was 1.26 fold enrichment (6-mer frequency, TF over GST control); with ELK4, 1.28 fold enrichment (6-mer frequency, TF over GST control); with ETV2 it was 1.19 fold enrichment (6-mer frequency, TF over GST control); with ELF3 it was 1.29 fold enrichment (6-mer frequency, TF over GST control); with ETV1, 1.38 fold enrichment (6-mer frequency, TF over GST control).
